Source: PubChem
GLP1R inv ag: acts as inverse agonist at human GLP-1 receptor | 1.6% of 410,000 active | P43220 | HEK293 GLP-1R CRE-luciferase, luminescence, 24 h; GLP-1R form is constitutively active | Potency, µM (titrated, usually from 38.3 µM), usual class: inhibitors; further: nearly all actives have a fitted effect of over 55% in size
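Inverse agonists were sought by their lowering of basal cAMP reporter luciferase output in HEK293 cells stably carrying constitutively active human GLP-1R, after 24 h compound treatment.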
ClpP mod: qHTS Assay for Activators of ClpP. 1.9% of 340,000 active. Potency, µM (doses to about 57.5 µM). purified B. subtilis ClpP, FRET peptide cleavage, 20 min; active means well fitted falling curve with a large enough effect; inconclusive means small, poorly fitted or top-dose-only effect; inactive means no such curve, though single readings can be large or run the other way; further: the source files actives as falling curves though it sought activators and does not explain the sign; nearly all actives have a fitted effect of over 65% in size
Target sequence (P80244 whole entry, looked up): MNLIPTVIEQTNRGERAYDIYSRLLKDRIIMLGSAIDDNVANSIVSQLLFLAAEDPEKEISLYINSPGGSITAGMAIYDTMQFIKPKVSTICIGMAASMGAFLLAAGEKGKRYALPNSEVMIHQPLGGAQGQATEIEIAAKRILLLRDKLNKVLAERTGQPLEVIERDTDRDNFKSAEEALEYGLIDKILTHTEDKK
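Purified B. subtilis ClpP, 10 microg/mL final in Tris/HCl pH8 with KCl, BSA, glycerol and Tween-20, cleaved an Abz/nitrotyrosine-quenched decapeptide. Fluorescence (ex 320, em 430) was read at 0 and 20 min at room temperature. Delta was normalized to 5.8 microM ADEP and DMSO/no-enzyme controls.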
p53 reactivator: re-activators of mutant p53 | H1299 p53-A138V BP100-luciferase reporter, luminescence, 24 h | Potency, µM (series often up to 92.2 µM), most hits filed as activators | 0.063% of 320,000 active | AID 504706; further: nearly all actives have a fitted effect of over 45% in size
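p53-null H1299 cells stably carrying temperature-sensitive p53-A138V and a BP100-luciferase reporter were pinned with compounds (4-point, 1:5 series) and held 24 hrs at 37 deg C. Luminescence was read 10 min after detection reagent.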
LDHA inh: inhibitors of human lactate dehydrogenase A; P00338; purified LDHA, NADH/diaphorase-resazurin fluorescence; hits give low values; activity change, % (values are at about 110 or 230 µM); 0.15% of 480,000 active; AID 1347041; in the data active means activity change below about -30%; inconclusive means mostly about -25% to -30%
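Human LDH5 (2 nM) was incubated with 0.06 mM NADH and 0.2 mM pyruvate for 5 min at room temperature in Tris pH 7.4. Remaining NADH was coupled through diaphorase/resazurin, and resorufin fluorescence was read at 0 and 20 min.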
GLP1R cytotox: cytotoxic in the GLP-1 receptor inverse agonist counter-screen; AID 624418; 0.13% of 410,000 active; HEK293 cAMP-luciferase reporter cells, luminescence, 24 h; Potency, µM (series often up to 38.3 µM), usual class: inhibitors;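 further: loss of luciferase light is scored as toxicity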
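Cells in DMEM/10% Nu serum/1% pen-strep, 1536-well format. Pre-incubated 12 h, dosed with 23 nL compound, incubated a further 24 h. Luciferase detection, 12 min at room temp, luminescence.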
GLP-1R agonist: GLP-1 receptor (human) agonism | Potency, µM (doses to about 45.6 µM), usual class: activators | AID 624172 | 0.007% of 380,000 active | HEK293 GLP-1R CRE-luciferase, luminescence, 4-6 h; cells express a hypersensitive GLP-1R form
A number is an active result; 0 = inactive; ? = inconclusive; - = not tested or not shown. Shown are actives, neighbours in structure and some others; about 2.9% of the full set was active somewhere. Unless noted, the call rests on the fitted dose curve; in most records, active means well fitted curve in the direction sought with a large enough effect; inconclusive means small, poorly fitted or top-dose-only effect, or another doubt; inactive means no such curve, though single readings can be large; an effect the other way counts as inactive or inconclusive.

SMILES	GLP1R inv ag	ClpP mod	p53 reactivator	LDHA inh	GLP1R cytotox	GLP-1R agonist
COc1ccc(S(=O)(=O)N2CCCCCC2)cc1C(=O)NCc1ccc(C)cc1	10µM	0	0	0	0	0
COc1ccc(CC(=O)Nc2ccc(-c3nc4cc(C)ccc4o3)c(O)c2)cc1OC	0	35µM	0	0	0	0
O=C(O)C(=O)/C(=C\c1cccc2ccccc12)c1ccc2ccccc2n1	0	16µM	0	0	0	0
O=C(O)CC(NC(=O)c1ccc2c(c1)OCO2)c1cccc([N+](=O)[O-])c1 (centres undefined)	0	-	0	0	0	0
Cc1cccc(CS(=O)(=O)Cc2ccc(C(=O)NCCCN3CCOCC3)o2)c1	0	28µM	0	0	0	0
COc1ccc(-c2cc([C@H]3[C@H]4C=CC[C@@H](C)[C@@H]4C(=O)N3Cc3ccccc3)ccc2F)cc1OC	0	32µM	0	0	0	0
COc1ccc(-c2cc([C@H]3[C@H]4C=CC[C@@H](C)[C@@H]4C(=O)N3Cc3ccccc3)ccc2F)cc1	?	?	0	0	0	0
Cc1nc(SCC(=O)N2CCN(c3ccccc3)CC2)n[nH]1	0	-	0	0	0	0
Cc1ccc(S(=O)(=O)N2CCCCC2)cc1NC(=O)Cn1cnnn1	0	0	0	0	0	0
Cc1nc2c(sc(=S)n2Cc2ccco2)c(=O)n1CC(=O)Nc1cc(F)ccc1F	1.4µM	0	0	0	0	0
CSc1ccccc1NC(=O)Cn1nnc(-c2ccc(S(C)(=O)=O)cc2)n1	0	0	0	0	0	0
Cc1c(C(=O)NCc2cccc(F)c2)oc2c1-c1[nH]ncc1CC2	0	28µM	-	0	0	-
CCC(=O)N1CCN(c2cc3c(cc2F)c(=O)c(C(=O)O)cn3CC)CC1	0	-	-	0	0	0
O=C(CCN1CCCC1)Nc1cccc(Br)c1	0	0	0	0	0	0
Nc1c(S(=O)(=O)c2cccs2)c2nc3ccccc3nc2n1Cc1ccccc1	0	35.5µM	0	0	0	0
CCCN(CC(=O)Nc1ccccc1OC)C(=O)CC1CCCC1	8.9µM	0	0	0	0	0
O=[N+]([O-])c1ccc(C2CCCC/C2=N\OCc2cccc(F)c2)c([N+](=O)[O-])c1 (centres undefined)	10µM	0	0	0	0	0
COc1ccc(CNC(=O)CSCc2ccccc2Cl)cc1	0	0	0	0	0	0
CC(=O)NCc1ccc(-c2csc(-c3ccccc3)n2)o1	-	-	-	0	-	-
CC(/C=C/c1ccccc1)=N\NC(N)=S	2.5µM	0	?	0	?	0
c1ccc2c(c1)CCN(c1ncnc3c1[nH]c1ccccc13)C2	?	20µM	0	0	0	0
CC(C)OC(=O)/C(=C\c1cccc2ccccc12)NC(=O)c1ccccc1	10µM	-	0	0	0	0
CCOC(=O)c1nn(-c2ccccc2)c(=O)cc1OCC(=O)Nc1cc(C)ccc1OC	0	0	0	0	0	0
CC(C)(C)c1ccc(OCCNC(=S)Nc2ccccc2)cc1	10µM	-	0	0	5.6µM	0
O=[N+]([O-])c1ccc(-c2nc(-c3cccs3)c(-c3cccs3)[nH]2)cc1	3.2µM	0	0	0	?	0
NNC(=O)c1cccc(COc2ccccc2Br)c1	?	0	?	0	0	0
Brc1ccc(N/N=C(/N=Nc2nn[nH]n2)c2ccccc2)cc1	1.3µM	0	0	0	?	0
O=c1c(C=Nc2ccc(Cl)cc2)c[nH]n1-c1cccc(Cl)n1	0	0	0	-52	0	0
COc1ccc(-c2nc3ccccc3o2)cc1NC(=O)c1ccc(-c2ccc(C)c(Cl)c2)o1	0	0	-	0	0	-
Cc1cccc(-n2c(SCN3C(=O)c4ccccc4C3=O)nc3ccccc3c2=O)c1	-	-	0	-	-	-
